Results on 48 compounds are retold here after PubChem BioAssay AID504832 (National Center for Advancing Translational Sciences (NCATS), 2011).

Each structure is given as a SMILES string. Out of some 310,000 compounds screened, about 18,000 (5.8%) were called active. Not shown: some 22% with an inconclusive outcome. The sample holds actives, similar compounds and a random draw of the others, so the mix is not that of the screen. Values without a mark were called inactive. Calls come from the whole dose curve; as a rule, active = well fitted inhibition curve with a large enough effect; inconclusive = small, poorly fitted or top-dose-only effect, or another doubt; inactive = no such curve, though single readings can be large or run the other way.
% is set by controls: 0 for no effect and ±100 for the full control effect; potency is the fitted concentration of half-maximal effect.

The assay is described as follows: Primary qHTS for delayed death inhibitors of the malarial parasite plastid, 48 hour incubation. The settings on record: P. falciparum luciferase growth in erythrocytes; series mostly up to 28.7 µM; activity change, negative = inhibition: at the top concentration. In outline: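 Read-out is firefly luciferase luminescence from an integrated reporter in P. falciparum, so falling signal marks reduced parasite growth. Infected erythrocytes were at 2% hematocrit and 0.1% parasitemia (final) in Albumax-supplemented RPMI 1640.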
`COc1ccc2[nH]c3c(=O)n(Cc4ccco4)cnc3c2c1`: the “activity change, negative = inhibition” value is 34.4%. Turning to `O=C1C=C(c2ccnc3cc(Cl)ccc23)C[C@@H](c2ccc3c(c2)OCO3)C1`, the Potency was 7.38 µM (active). For the compound `COc1cc(/C=C2\C(=N)N3N=C(CC(=O)N4CCOCC4)SC3=NC2=O)cc(OC)c1OC`, the “activity change, negative = inhibition” value is 29.4%. Take `CCOc1ccc2[nH]c(=O)c(CN(CCCO)C(C)=O)cc2c1`: the “activity change, negative = inhibition” value is 14.9%.

In the case of `C[C@H](C(=O)CC(=O)OC(C)(C)C)[C@H](O)c1ccc(C(F)(F)F)cc1`, the “activity change, negative = inhibition” value is 48.5%. Consider `COc1ccc([C@H]2CC(=O)C=C(c3ccc(C)cc3)C2)cc1`, for which the “activity change, negative = inhibition” value was 13.6%. Turning to `Cn1nccc1C(=O)N1CCCC(C(=O)c2ccc(Oc3ccccc3)cc2)C1` (stereo not drawn), the “activity change, negative = inhibition” value was -24.4%. For `Cc1cc(=O)oc2cc(NC(=O)C(C)Oc3ccccc3)ccc12` (stereo not drawn), the “activity change, negative = inhibition” value is 4.87%. For the compound `[2H]C(CCOS(N)(=O)=O)c1ccccc1` (stereo not drawn), the “activity change, negative = inhibition” value is 33.3%. Consider `CC(=O)C1=C(C)NC(=O)NC1c1ccc2c(c1)OCO2` (stereo not drawn), for which the “activity change, negative = inhibition” value was -0.218%. As for `CC(Sc1nnc(COc2ccccc2)n1-c1ccccc1)C(=O)O` (stereo not drawn), the “activity change, negative = inhibition” value is -26.1%. With `Cc1sc2ncnc(N3CCC(C(=O)Nc4ccc(F)cc4Cl)CC3)c2c1C`, the Potency is 11.7 µM (active).

For the compound `CC1(C)NC(=O)N(CC(=O)Nc2cc(C(F)(F)F)cc(C(F)(F)F)c2)C1=O`, the “activity change, negative = inhibition” value was 46.2%. On to `O=C(CN1CCN(C2CCS(=O)(=O)C2)CC1)N1N=C(c2ccc(Cl)cc2)CC1c1ccco1` (stereo not drawn), for which the “activity change, negative = inhibition” value is 28.6%. With `COc1ccc(NS(=O)(=O)c2cc(NC(=O)C3CCCCC3)ccc2N2CCOCC2)cc1`, the Potency is 10.4 µM (active). In the case of `COc1ccc2cc(C3=CC(=O)C[C@H](c4ccc5c(c4)OCO5)C3)ccc2c1`, the “activity change, negative = inhibition” value is 0%. On to `CCC(c1nnnn1Cc1ccco1)N(Cc1cc2cc(OC)ccc2[nH]c1=O)C1CCCCC1` (stereo not drawn), for which the Potency is 11.7 µM (active). On to `CC(=O)c1cccc(NC(=S)N2CCCC2)c1`, for which the “activity change, negative = inhibition” value was 11.9%. In the case of `COc1ccc(/C=C(\C#N)C(=O)OCC(=O)N(C)C2CCS(=O)(=O)C2)cc1` (stereo not drawn), the “activity change, negative = inhibition” value is 2.01%.

`Cc1cc(NC(=O)c2cc(-c3cccs3)on2)nn1Cc1ccc(Cl)cc1`: the Potency was 10.4 µM (active). For the compound `CCCc1nnc(NC(=O)CCC(=O)NC2CC2)s1`, the “activity change, negative = inhibition” value was -5.08%.

Consider `CC(=O)Oc1cccc(C(=O)Nc2ccccc2NC(=O)c2cccc(OC(C)=O)c2)c1`, for which the “activity change, negative = inhibition” value was -11.6%.

As for `Cc1cccc(CN2CCC(n3nccc3NC(=O)c3ccccc3C)CC2)n1`, the “activity change, negative = inhibition” value is 9.28%. For the compound `CCCC(C(=O)OCCN(CC)CC)(c1ccccc1)c1ccccc1`, the Potency is 6.01 µM (active).

Regarding `O=C(N/N=C/c1cccnc1)c1cc2ccccc2cc1O`, the Potency was 2.94 µM (active). As to `Cc1cc(S(=O)(=O)NCC(C)C)ccc1OCC(=O)NC1CC1`, the “activity change, negative = inhibition” value was 0.0371%. `CN(C)CCCN=Cc1c(O)n(Cc2ccco2)c(=O)[nH]c1=O`: the “activity change, negative = inhibition” value was 27.8%. For `CC(=O)NC(CC(=O)Nc1cccc(S(=O)(=O)N2CCCC2)c1)c1ccccc1` (stereo not drawn), the “activity change, negative = inhibition” value is -5.84%. `O=C(NNC(=O)C1CCCC1)c1ccc(F)cc1`: the Potency entry is “inactive”. On to `O=c1oc2ccccc2c(NC2CCCCC2)c1NS(=O)(=O)c1ccc(Cl)cc1`, for which the “activity change, negative = inhibition” value was 16.6%. In the case of `CN1CCN(c2ccc(NC(=O)c3ccccc3)cc2)CC1`, the activity change, negative = inhibition was -20.4% [at 0.00184 µM]. For `CCNC(=O)c1cccc(NC(=O)C2CC(=O)N(CCc3ccccc3)C2)c1` (stereo not drawn), the “activity change, negative = inhibition” value is 18.1%. Regarding `COc1ccccc1C(=O)NCCC(=O)NC(C)CCc1ccccc1` (stereo not drawn), the “activity change, negative = inhibition” value was 5.59%. Consider `CN1CCN(c2ccc(NC(=O)c3ccc4c(c3)[nH]c(=O)n4Cc3ccc(F)cc3)cc2)CC1`, for which the Potency is 11.7 µM (active). Consider `Cn1c(O)c(C=Nc2ccc3c(c2)CCC3)c(=O)n(C)c1=O`, for which the “activity change, negative = inhibition” value was 16.4%. The same measure, in the same setting: to `CCOc1ccc(OCC)c(NC(=O)CCS(=O)(=O)c2ccc(C)cc2)c1` belongs -25.3%; to `COC(=O)/C=C/C(=O)NCc1ccco1`, -12.4%. `Clc1ccc(C2=CSC3=Nc4cccc5cccc(c45)N23)cc1`: the Potency was 1.85 µM (active). As for `Cc1ccc(OCc2nc3ccccc3n2C)cc1`, the “activity change, negative = inhibition” value is 130%. With `CCN(C(=O)c1cc([N+](=O)[O-])ccc1NCc1cccnc1)c1ccccc1`, the “activity change, negative = inhibition” value is -8.89%. `CC1CC(C)CN(c2ccc(S(=O)(=O)N3CCOCC3)cc2)C1` (stereo not drawn): the “activity change, negative = inhibition” value was 4.74%. As for `O=C(c1cc(-c2cccs2)on1)N1CCCCC1`, the “activity change, negative = inhibition” value is 185%. As for `CC(=O)c1cccc(NC(=S)N2CCN(S(C)(=O)=O)CC2)c1`, the “activity change, negative = inhibition” value was -7.77%. Take `CCN(CC)C(=O)C(=O)Nc1cccc(Br)c1`: the “activity change, negative = inhibition” value was 70.9%.

As for `N#Cc1ccc(Cn2cc(C(=O)c3ccco3)c3ccccc32)cc1`, the “activity change, negative = inhibition” value is -11.3%. Take `Cc1ccc(-n2ncc3c2CCCC3NC(=O)c2cnccn2)cc1C` (stereo not drawn): the “activity change, negative = inhibition” value was -16.1%. Take `COc1cccc(CNc2ncc(-c3ccccc3)n2C)c1`: the “activity change, negative = inhibition” value is 31.6%. Regarding `NC(N)=N/N=C/c1ccc(Cl)c([N+](=O)[O-])c1`, the Potency is 1.47 µM (active).
